# Reference: the supplement of paper PMC8728848
# Only a selection was taken, and the strongest signals are over-represented in it overall.
# B1: LF82 (Escherichia coli) (protein)
# chain: ADWGPCRTASGDPFIFVTSFTKNIQNPTDNVTGQTYPDFYQWALGDKYSGVCECPSPNPTEARPTLYKTESTLAAGHNSTYFKITNNLEVSTRVYIANVGNVQVPFINKSNSQPGRECDQPTFGWTTGSKGQLSLYIAKPFVGEQNIPQTIIVSVFGTKKENVYSSVPISQVLLSGKVTVTQGCELAAGTSLDIDFGEYQAHDFKGRTGQPPQNVQKIQKELTFNCTNISDGVHIYLSLEGTPNAAYPSAISLGNADVGAVIEDGKGNILKPNDSNSLLEMNPGSLYEYVKRKVTTTITAYPVSTTGKLPAAGDYSGVATMHVELDGGGGGGGGGGATTDLGAKGTLKFSLKISQGHHHHHH
# Key:
# Experiment in all cases: glycan array binding signal (z-score within array); higher = stronger binding
# Details in all cases: glycan notation: IUPAC condensed, linker removed
# [1] = molecular target: Fuc(a1-2)Gal(b1-3)GalNAc(b1-4)[Neu5Ac(a2-3)]Gal(b1-4)Glc
# Method in brief: (§1)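 From the Consortium for Functional Glycomics database, 3228 arrays were curated, keeping only those whose protein sequence was available. Binding is given as a within-array Z-score averaged across arrays sharing a protein sequence and across linkers. Negative Z-scores can be read as non-binding.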
# [2] = molecular target: Fuc(a1-2)Gal(b1-3)GlcNAc6S
# Method in brief: as §1
# [3] = molecular target: Fuc(a1-2)[Gal(a1-3)]Gal(b1-3)GlcNAc
# Method in brief: as §1
# [4] = molecular target: Fuc(a1-2)[Gal(a1-3)]Gal(b1-3)GlcNAc(b1-2)Man(a1-3)[Fuc(a1-2)[Gal(a1-3)]Gal(b1-3)GlcNAc(b1-2)Man(a1-6)]Man(b1-4)GlcNAc(b1-4)[Fuc(a1-6)]GlcNAc
# Method in brief: as §1
# [5] = molecular target: Fuc(a1-2)[GalNAc(a1-3)]Gal(b1-3)GlcNAc(b1-6)GalNAc
# Method in brief: as §1
# [6] = molecular target: Fuc(a1-2)[GalNAc(a1-3)]Gal(b1-4)Glc
# Method in brief: as §1
# [7] = molecular target: Fuc(a1-3)[Gal(b1-4)]GlcNAc(b1-6)[Gal(b1-3)GlcNAc(b1-3)]Gal(b1-4)Glc
# Method in brief: as §1
# [8] = molecular target: Fuc(a1-3)[Gal3S(b1-4)]Glc
# Method in brief: as §1
# [9] = molecular target: Fuc(a1-4)GlcNAc
# Method in brief: as §1
# [10] = molecular target: Gal(a1-3)Gal(b1-3)GlcNAc
# Method in brief: as §1
# [11] = molecular target: Gal(a1-3)Gal(b1-3)[Fuc(a1-4)]GlcNAc(b1-2)Man(a1-3)[Gal(a1-3)Gal(b1-3)[Fuc(a1-4)]GlcNAc(b1-2)Man(a1-6)]Man(b1-4)GlcNAc(b1-4)GlcNAc
# Method in brief: as §1
# [12] = molecular target: Gal(a1-3)Gal(b1-4)[Fuc(a1-3)]GlcNAc
# Method in brief: as §1
# [13] = molecular target: Gal(a1-3)Gal(b1-4)[Fuc(a1-3)]GlcNAc(b1-2)Man(a1-3)[Gal(a1-3)Gal(b1-4)[Fuc(a1-3)]GlcNAc(b1-2)Man(a1-6)]Man(b1-4)GlcNAc(b1-4)GlcNAc
# Method in brief: as §1
# [14] = molecular target: Gal(b1-3)[Fuc(a1-4)]GlcNAc(b1-2)Man(a1-3)[Gal(b1-3)[Fuc(a1-4)]GlcNAc(b1-2)Man(a1-6)]Man(b1-4)GlcNAc(b1-4)[Fuc(a1-6)]GlcNAc
# Method in brief: as §1
# [15] = molecular target: Gal(b1-4)GlcNAc(b1-2)Man(a1-6)Man(b1-4)GlcNAc(b1-4)GlcNAc
# Method in brief: as §1
# [16] = molecular target: Gal(b1-4)GlcNAc(b1-3)Gal(b1-4)GlcNAc
# Method in brief: as §1
# [17] = molecular target: Gal(b1-4)GlcNAc(b1-3)Gal(b1-4)GlcNAc(b1-2)[Gal(b1-4)GlcNAc(b1-3)Gal(b1-4)GlcNAc(b1-6)]Man(a1-6)[Gal(b1-4)GlcNAc(b1-3)Gal(b1-4)GlcNAc(b1-2)Man(a1-3)]Man(b1-4)GlcNAc(b1-4)[Fuc(a1-6)]GlcNAc
# Method in brief: as §1
# [18] = molecular target: Gal(b1-4)GlcNAc(b1-3)Gal(b1-4)GlcNAc(b1-3)Gal(b1-4)GlcNAc(b1-3)Gal(b1-4)GlcNAc(b1-3)Gal(b1-4)GlcNAc(b1-2)[Gal(b1-4)GlcNAc(b1-3)Gal(b1-4)GlcNAc(b1-3)Gal(b1-4)GlcNAc(b1-3)Gal(b1-4)GlcNAc(b1-3)Gal(b1-4)GlcNAc(b1-6)]Man(a1-6)[Gal(b1-4)GlcNAc(b1-3)Gal(b1-4)GlcNAc(b1-3)Gal(b1-4)GlcNAc(b1-3)Gal(b1-4)GlcNAc(b1-3)Gal(b1-4)GlcNAc(b1-2)Man(a1-3)]Man(b1-4)GlcNAc(b1-4)[Fuc(a1-6)]GlcNAc
# Method in brief: as §1
# [19] = molecular target: Gal(b1-4)GlcNAc(b1-6)Gal(b1-4)GlcNAc
# Method in brief: as §1
# [20] = molecular target: Gal3S(b1-4)[Fuc(a1-3)]Glc6S
# Method in brief: as §1
# [21] = molecular target: GalNAc(a1-3)Gal
# Method in brief: as §1
# [22] = molecular target: GalNAc(a1-3)GalNAc(b1-3)Gal(a1-4)Gal(b1-4)GlcNAc
# Method in brief: as §1
# [23] = molecular target: GalNAc(b1-4)GlcNAc(b1-2)Man
# Method in brief: as §1
# [24] = molecular target: GalNAc(b1-4)GlcNAc(b1-2)Man(a1-3)[GalNAc(b1-4)GlcNAc(b1-2)Man(a1-6)]Man(b1-4)GlcNAc(b1-4)GlcNAc
# Method in brief: as §1
# [25] = molecular target: Glc(a1-4)Glc(a1-4)Glc(a1-4)Glc
# Method in brief: as §1
# [26] = molecular target: GlcNAc(a1-4)Gal(b1-4)GlcNAc
# Method in brief: as §1
# [27] = molecular target: GlcNAc(a1-4)Gal(b1-4)GlcNAc(b1-3)Gal(b1-4)[Fuc(a1-3)]GlcNAc(b1-3)Gal(b1-4)[Fuc(a1-3)]GlcNAc
# Method in brief: as §1
# [28] = molecular target: GlcNAc(b1-2)Man(a1-3)[GlcNAc(b1-2)Man(a1-6)]Man(b1-4)GlcNAc(b1-4)GlcNAc
# Method in brief: as §1
# [29] = molecular target: GlcNAc(b1-3)Gal(b1-4)GlcNAc(b1-2)Man(a1-3)[GlcNAc(b1-3)Gal(b1-4)GlcNAc(b1-2)Man(a1-6)]Man(b1-4)GlcNAc(b1-4)GlcNAc
# Method in brief: as §1
# [30] = molecular target: GlcNAc(b1-3)Gal(b1-4)GlcNAc(b1-3)Gal(b1-4)GlcNAc(b1-2)Man(a1-3)[GlcNAc(b1-3)Gal(b1-4)GlcNAc(b1-3)Gal(b1-4)GlcNAc(b1-2)Man(a1-6)]Man(b1-4)GlcNAc(b1-4)GlcNAc
# Method in brief: as §1
binder,measurement,setting,value
B1,glycan array binding signal (z-score),[1],3.03
same,glycan array binding signal (z-score),[2],2.87
same,glycan array binding signal (z-score),[3],-0.338
same,glycan array binding signal (z-score),[4],3.84
same,glycan array binding signal (z-score),[5],1.19
same,glycan array binding signal (z-score),[6],-0.933
same,glycan array binding signal (z-score),[7],-1.03
same,glycan array binding signal (z-score),[8],0.085
same,glycan array binding signal (z-score),[9],-0.348
same,glycan array binding signal (z-score),[10],-0.354
same,glycan array binding signal (z-score),[11],0.456
same,glycan array binding signal (z-score),[12],-1.48
same,glycan array binding signal (z-score),[13],1.79
same,glycan array binding signal (z-score),[14],0.378
same,glycan array binding signal (z-score),[15],4.95
same,glycan array binding signal (z-score),[16],-1.12
same,glycan array binding signal (z-score),[17],2.68
same,glycan array binding signal (z-score),[18],3.2
same,glycan array binding signal (z-score),[19],-0.202
same,glycan array binding signal (z-score),[20],-0.55
same,glycan array binding signal (z-score),[21],-0.316
same,glycan array binding signal (z-score),[22],-0.744
same,glycan array binding signal (z-score),[23],0.518
same,glycan array binding signal (z-score),[24],-0.272
same,glycan array binding signal (z-score),[25],1.21
same,glycan array binding signal (z-score),[26],2.49
same,glycan array binding signal (z-score),[27],3.63
same,glycan array binding signal (z-score),[28],-0.657
same,glycan array binding signal (z-score),[29],-0.713
same,glycan array binding signal (z-score),[30],1.79
